# Assay outcomes from PubChem.
# Only some compounds are listed: those with a hit (about 2% of all), similar ones and a draw of the others.
# PKA-R2B activ: activators of PKA-R2B holoenzyme, primary screen, biochemical, fluorescence polarization, Cy5-IP20, human. activation, % at 11.4 µM. hit rate 0.079% among 340,000. PKA-R2B holoenzyme dissociation; R2B truncated from residue 108, S112A mutant; 0% DMSO only, 100% 113 µM cGMP;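 active = activation above a cutoff set at the mean over all compounds plus 3 SD, cut at about 18% in these data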;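 note: higher means more holoenzyme dissociation and a rise in polarization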
# Target sequence (P31323 whole entry, looked up, other chains not shown, the tested form may be a part): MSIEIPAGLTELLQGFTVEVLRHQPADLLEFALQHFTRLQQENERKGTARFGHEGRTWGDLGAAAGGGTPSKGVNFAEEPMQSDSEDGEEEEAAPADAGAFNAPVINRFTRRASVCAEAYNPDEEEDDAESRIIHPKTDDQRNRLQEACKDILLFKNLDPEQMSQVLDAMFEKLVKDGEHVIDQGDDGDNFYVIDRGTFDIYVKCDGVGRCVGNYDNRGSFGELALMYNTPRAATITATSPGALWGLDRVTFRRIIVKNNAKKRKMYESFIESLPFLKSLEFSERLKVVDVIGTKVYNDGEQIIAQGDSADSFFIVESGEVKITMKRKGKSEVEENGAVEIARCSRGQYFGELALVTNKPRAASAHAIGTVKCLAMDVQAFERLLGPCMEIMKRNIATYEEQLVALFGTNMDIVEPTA
# SUMO Mot1 rescue: yeast Mot1-301 growth rescue at high temperature, primary screen, SUMOylation pathway inhibitor project, S. cerevisiae, ATP luminescence, 38.5C. S. cerevisiae Mot1-301 growth rescue; percent above DMSO median, 100 means doubled. growth rescue, % at 18.8 µM. hit rate 1% among 320,000. AID 2716, 2010;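 active = every valid replicate shows activation above 250% relative to neutral control wells; inactive = the rest, any valid replicate at or below 250%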;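 note: OY570 slx delta 5 strain wells were the positive control but not used for scaling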
# PKA-R1A activ: activators of PKA-R1A holoenzyme, primary screen, biochemical, fluorescence polarization, Cy5-IP20, bovine R1A, mouse PKAc. activation, % at 11.4 µM. AID 504707, 2011. cAMP-dependent protein kinase type I-alpha regulatory subunit (Bos taurus) + …. hit rate 0.083% among 340,000. PKA-R1A dissociation; scaled: DMSO 0%, 113 µM cGMP 100%;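 active = percent activation above the mean of all tested compounds plus 3 SD, cut at about 19% in these data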;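 note: higher means more PKAc released from R1A so a rise in polarization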
# MsrA inh: bovine MsrA enzyme inhibitors, primary screen, biochemical, absorbance, HTS; Methionine sulfoxide reductase A (Bos taurus); purified bovine MsrA, absorbance read-out; inhibition, % at 15.5 µM; hit rate 0.75% among 360,000; AID 651718, 2012;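 note: 0% = vehicle wells with enzyme and 100% = reference inhibitor wells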
# MsrA act: bovine MsrA enzyme activators, primary screen, biochemical, absorbance, HTS; Methionine sulfoxide reductase A (Bos taurus); purified bovine MsrA, absorbance read-out; activation, % at 10.6 µM; hit rate 0.3% among 360,000; AID 602163, 2012; in the data active = activation above about 7.5%;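 note: 0% = vehicle and 100% = reference activator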
# MsrA inh confirm: bovine MsrA inhibitors, retest, confirmation, biochemical, absorbance, HTS. inhibition, % at 15.5 µM. shares compounds with MsrA inh. purified bovine MsrA, absorbance read-out. hit rate 41% among 2,300;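 note: coupled to thioredoxin reductase with NADPH and selenocystamine and DMSO as substrate; 0% = vehicle only and 100% = full effect of reference inhibitor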
# * hit, by the source's call; . = no result given. Cut-off read from the data, not from the text of the source, unless noted: active = inhibition above about 4.5%; inactive = the rest.
SMILES,PKA-R2B activ,SUMO Mot1 rescue,PKA-R1A activ,MsrA inh,MsrA act,MsrA inh confirm
COC(=O)C1=C(C)N(Cc2ccccc2C(F)(F)F)C(=NCc2ccc3c(c2)OCO3)NC1c1ccc(C(F)(F)F)cc1 (stereo not given),.,.,.,-1,.,.
CC(C)(C)c1ccc(-n2ncc3c2CCCC3NC(=O)c2ccco2)cc1 (stereo not given),2,.,-1,-1,-2,.
COC(=O)c1c(C(=O)OC)c(-c2ccc(F)cc2)n2c1CSC2,-3,1,3,5.6*,-3,2
COc1cc(/C=C/C(=O)NC(=O)c2ccccc2O)ccc1O,3,-2,0,5.6*,-4,4
CCCCSc1nc2sc3c(c2c(=O)n1-c1ccccc1)CCN(C)C3,0,-21,-2,5.4*,-4,2
C/C(=N\N=C(/N)SC1CC(=O)N(c2ccccc2)C1=O)c1cccs1 (stereo not given),-11,-10,-2,5.1*,-7,2
COc1cc(OC)c(OC)cc1/C=N/NC(=S)NCCN1CCOCC1,-3,-3,-3,5.1*,-3,4
CCOC(=O)c1ccc(N2CN(CCc3ccccc3)CNC2=S)cc1,-4,-26,-1,-1,-4,.
Fc1ccccc1/C=N/Nc1ncnc2nc[nH]c12,4,147,-4,8.9*,-5,4
COC(=O)[C@]12C[C@H](CC(=O)NCCCN3CCCC3=O)C(=O)N(Cc3ccccc3)C1=C[C@H](C(C)(C)C)O[C@@H]2C,.,.,.,0,.,.
Cc1ccc(C)c(S(=O)(=O)N/N=C/c2ccc(N(C)C)cc2)c1,8,5,-3,5.4*,-1,2
CC(c1ccc(Cl)cc1)N(CCN(C)C)c1ccccn1 (stereo not given),.,.,.,0,.,.
O=C(NC(=S)Nc1ccccc1N1CCCC1)c1ccco1,.,-6,.,0,-3,.
COc1ccc(/C=N/NC(=O)c2cc3cc(OC)c(OC)cc3[nH]2)cc1,-10,2,0,5.3*,-1,7.8*
CC(C)CN(CC(C)C)c1ccc(/C=N/n2cnnc2)cc1[N+](=O)[O-],3,-7,-16,1,-5,.
COc1ccc2c(c1)C(=O)C1(CC2)OC1c1cccnc1 (stereo not given),-8,.,-4,-1,-3,.
C[C@H](O)CNC(=O)c1[nH]cnc1C(=O)N[C@@H](C)c1ccccc1,3,.,9,0,0,.
CCOC(=O)c1c(C)[nH]sc1=S,-8,.,-5,4.9*,5,3
O=c1[nH]c2cc3c(cc2cc1CN(CC1CCCO1)S(=O)(=O)c1ccc(Cl)cc1)OCCO3 (stereo not given),-5,5,-3,-1,-2,.
Oc1c(Br)cc(Br)cc1CNc1cccc2cccnc12,-4,2,5,1,0,.
COc1cccc(C(=O)N[C@H](C(=O)N2CCC[C@H]2C(=O)NCCc2ccccc2Cl)C2CCCCC2)c1,.,.,.,1,.,.
O=Cc1ccc(N2CCCC2)c([N+](=O)[O-])c1,13,-5,7,6.7*,-4,4.8*
CCn1cc(C(=O)N2CCN(c3ccc(C(C)=O)cc3)CC2)c2cc(OC)c(OC)cc2c1=O,3,19,-4,6.5*,-17,4
CCNc1nc(NCC)nc(N/N=C/c2ccc(N(C)C)cc2)n1,5,-4,6,6.5*,-4,4.9*
CC(/C=C/c1ccc2c(c1)OCO2)=N/NC(=O)c1ccc(C)nc1,-5,10,-7,5.4*,-2,7.1*
Cc1ccc(S(=O)(=O)/N=C2\C=C(Nc3cccc(C(=O)O)c3)C(=O)c3ccccc32)cc1,-3,-29,-7,42*,-1,20*
COC(=O)[C@]12C[C@H](CC(=O)NCc3ccc(OC)c(OC)c3)C(=O)N(Cc3ccc4c(c3)OCO4)C1=C[C@H](COCc1ccccc1)O[C@@H]2C,.,.,.,0,.,.
CCCCn1c(OC(=S)N(CC)CC)cc(C)nc1=S,.,.,.,.,-2,.
CC(/C=C/c1ccc2c(c1)OCO2)=N/NC(=O)c1ccncc1,2,6,6,5.6*,-7,8.6*
N/C(=N\N=C\c1ccco1)SC1CC(=O)N(c2ccc(C(=O)O)cc2)C1=O (stereo not given),-1,13,-5,4,-10,.
